The results in this text go back to PubChem BioAssay (EPA / NIEHS).

SMILES strings stand for the structures. Several values for one entry are separate records, joined by “and”; a condition that tells them apart may be missing. Identical values can stand only once. Some compounds were tested as several samples or in several runs, with calls that do not always agree. Activity calls are given as the source filed them. The calls were made as follows: active = hit-call score of the fitted dose curve at least 0.9, where 1 is the maximum; inactive = score below 0.9.

In general, AC50 refers to the concentration giving half of the maximal activity seen.

A short description of this assay: ATG_PXRE_CIS: Attagene CIS-FACTORIAL HepG2 Assay for human Pregnane X Receptor Element (PXRE) (AID 2282957). The settings on record: HepG2 Attagene CIS-FACTORIAL PXRE reporter, mRNA; actives raise or lower the signal. Summed up:
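Transfect HepG2 with MRTUs (cis promoter elements); dose chemical, incubate 24 h; isolate RNA, RT with oligo(dT), PCR, 6-FAM label, HpaI cut, CE. Gain/loss fit vs DMSO.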
In the case of `CCCCOC(=O)[C@@H](C)Oc1ccc(Oc2ccc(C(F)(F)F)cn2)cc1`, the AC50 was 50 µM (active).

Consider `CCOC(=O)c1ccc(O)cc1`, for which the result was inactive. `COC(=O)c1ccccc1S(=O)(=O)NC(=O)Nc1nc(OC(F)F)cc(OC(F)F)n1`: the concentration at half-maximal activity (AC50) is 33.2 µM (active). Still for that read-out and setting: in the case of `COC(=O)c1cccc(C)c1S(=O)(=O)NC(=O)Nc1nc(OCC(F)(F)F)nc(N(C)C)n1` it was 34.5 µM (active). Turning to `CCC(O)=C1C(=O)CC(C(=O)O)CC1=O` (centres undefined), the outcome was inactive. With `CCCCOC(=O)C(C)Oc1ccc(Oc2ccc(C(F)(F)F)cn2)cc1` (centres undefined), the AC50 was 56.4 µM (active). In the case of `COC(=O)CSc1cc(N=c2sc(=O)n3n2CCCC3)c(F)cc1Cl`, the AC50 was 9.92 µM (active). `COc1nc(C)nc(NC(=O)NS(=O)(=O)c2ccccc2OCCCl)n1`: the AC50 is 34.2 µM (active) and 5.58 µM (active).

For `CCCCC(CC)CN1C(=O)C2C3C=CC(C3)C2C1=O` (centres undefined), the AC50 was 3.79 µM (active).

Regarding `C[C@]12CC[C@@H]3c4ccc(O)cc4C[C@@H](CCCCCCCCCS(=O)CCCC(F)(F)C(F)(F)F)[C@H]3[C@@H]1CC[C@@H]2O` (some centres undefined), the half-maximal activity concentration (AC50) is 363 nM (active) [middle of 4 runs]. Consider `CC(C)CCCCCCc1ccc(O)cc1`, for which the half-maximal activity concentration (AC50) is 2.88 µM (active) [middle of 4 runs].

As for `O=C(c1ccc(O)cc1O)c1ccc(O)cc1O`, the call was inactive. For the compound `CN(C)C(=O)Nc1ccc(Cl)c(Cl)c1`, the AC50 is 11.4 µM (active) and 25.4 µM (active). Turning to `COCCO`, the AC50 is 24.7 µM (active) and the compound was classed as inactive. For `N#CSCSc1nc2ccccc2s1` the same measures were 3.49 µM (active) and “inactive”. `CCOC(=O)COc1cc(-n2ncc(C(F)(F)F)c(C)c2=O)c(F)cc1Cl`: the AC50 was 28.5 µM (active).

On to `C#C[C@]1(O)CC[C@H]2[C@@H]3CCC4=CC(=O)CC[C@@H]4[C@H]3CC[C@@]21CC`, for which the half-maximal activity concentration (AC50) is 5.07 µM (active) [middle of 5 runs].

For the compound `CCCN(CCC)c1c([N+](=O)[O-])cc(C(F)(F)F)c(N)c1[N+](=O)[O-]`, the half-maximal activity concentration (AC50) is 1.29 µM (active). Regarding `COC(=O)c1ccccc1C(=O)O`, the result was inactive. With `C=CCOC(Cn1ccnc1)c1ccc(Cl)cc1Cl` (centres undefined), the half-maximal activity concentration (AC50) is 4.84 µM (active). `CSC(=O)c1cccc2nnsc12`: the AC50 is 49.4 µM (active). Consider `CC(=O)S[C@@H]1CC2=CC(=O)CC[C@]2(C)[C@H]2CC[C@@]3(C)[C@@H](CC[C@@]34CCC(=O)O4)[C@H]12`, for which the concentration at half-maximal activity (AC50) is 7.65 µM (active) [middle of 4 runs] and the compound was classed as inactive. Taken in the same sequence, the figures for `c1ccc2[nH]c(-c3cscn3)nc2c1` were 10 µM (active) and “inactive”. As for `C[C@]12C[C@H](O)[C@H]3[C@@H](CCC4=CC(=O)CC[C@@]43C)[C@@H]1CC[C@@H]2C(=O)CO`, the concentration at half-maximal activity (AC50) was 32.7 µM (active) [middle of 4 runs]. On the same count and under the same terms, in the case of `OB(O)O` it was 81.3 µM (active).

As to `S=C(S)NCCNC(=S)S.[Mn+2].[S-]C([S-])=NCCN=C([S-])[S-].[Zn+2]`, the AC50 was 13.2 µM (active) and 13 µM (active) and 12.9 µM (active); the compound was called inactive.

Take `COC(=O)c1ccc(CNS(C)(=O)=O)cc1S(=O)(=O)NC(=O)Nc1nc(OC)cc(OC)n1`: the compound was classed as inactive. Turning to `O=C(c1ccccc1)C1CCCCC1`, the half-maximal activity concentration (AC50) is 26.9 µM (active) [middle of 4 runs]. Consider `COC(=O)c1c(Cl)nn(C)c1S(=O)(=O)NC(=O)Nc1nc(OC)cc(OC)n1`, for which the result was inactive.
